Reference: PubChem BioAssay (NCI)
This is part of a sample that, as a whole, favours compounds with a hit. Of some 79,000 tested, about 15% had one in any assay. Unmarked numbers belong to inactive results. The source made the active and inactive calls. No stated cut-off is given here; in the data, active means growth inhibition above about 70%; inactive means the rest.

Tests used:
[1] = NCI Yeast Anticancer Drug Screen. Data for the rad50 strain (AID 155);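 further: 0% = growth of vehicle-only cultures of the same strain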; conditions: S. cerevisiae rad50 strain growth inhibition; at 50.0 µM; hits give high values
Procedure, shortened: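 DNA repair mutant yeast, compound exposure, growth read-out; inhibition is taken relative to vehicle.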

[2] = NCI Yeast Anticancer Drug Screen. Data for the mec2-1 strain (AID 157); conditions: S. cerevisiae mec2-1 strain, at 50.0 µM, hits give high values
Procedure, shortened: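 Compounds were applied to mec2-1 yeast cells. Their growth was then compared with that of vehicle-treated cultures to give growth inhibition.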

[3] = NCI Yeast Anticancer Drug Screen. Data for the sgs1 mgt1 strain (AID 161);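 further: 0% = growth of cultures given vehicle only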; conditions: S. cerevisiae sgs1 mgt1 strain, at 50.0 µM, hits give high values
Procedure, shortened: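 Yeast cells carrying a defined DNA-repair defect were exposed to test compounds. Growth inhibition was measured relative to vehicle-treated controls.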

[4] = NCI Yeast Anticancer Drug Screen. Data for the cln2 rad14 strain (AID 165);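 further: 0% = growth equal to vehicle treated cultures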; conditions: S. cerevisiae cln2 rad14 strain, at 50.0 µM, hits give high values
Procedure, shortened: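 Strain: cln2 rad14 yeast, altered in cell cycle control and DNA damage repair. Read-out: growth inhibition vs vehicle.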

[5] = NCI Yeast Anticancer Drug Screen. Data for the bub3 strain (AID 167); conditions: S. cerevisiae bub3 mutant strain, at 50.0 µM, hits give high values
Procedure, shortened: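 In this screen, a yeast mutant lacking normal mitotic checkpoint function is challenged with compound. Relative growth versus vehicle gives the inhibition value.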

[6] = NCI Yeast Anticancer Drug Screen. Data for the mlh1 rad18 strain (AID 175); conditions: S. cerevisiae mlh1 rad18 strain growth inhibition; at 50.0 µM; hits give high values
Procedure, shortened: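 A repair-deficient yeast strain is exposed to test compound, and growth is scored relative to vehicle-treated controls.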

Structure (SMILES)	growth inhibition [1]	growth inhibition [2] [%]	growth inhibition [3]	growth inhibition [4] [%]	growth inhibition [5] [%]	growth inhibition [6] [%]
CC(=O)C1CC[C@@]2(C)C(CC[C@H]3[C@@H]4CCC[C@H]([C@H](C)O)[C@@]4(C)CC[C@@H]32)C1 (stereo not given in full)	-16.9%	0.3	2.9%	0.4	-5.5	-7.5
CCCCCCCCCCCCCCCCCC1(c2ccccc2)NC(=O)NC1=O (stereo not given)	9.5%	10.3	30.5%	12.9	5.8	-13.1
N#CCC(=O)O	-0.2%	6.5	-4.3%	2.05	-3.2	-9
O=C1OC2=C(CCCCC2)C(N2CCCCC2)C12SCCCS2 (stereo not given)	-7.9%	-6.2	-5.2%	-17.3	-3.25	-14.9
O=c1cnn(C2OC(CO)C(O)C2O)c(=S)[nH]1 (stereo not given)	-4.45%	-1.45	28.6%	1.25	26.1	-96.5
O=C1CCCC1C(=O)c1ccccc1.O=C1CCCC1C(=O)c1ccccc1.[Cu] (stereo not given)	70.9% (active)	22.1	88.5% (active)	23.7	-2	52.9
COc1cccc(NC(=O)CSc2nnc(Cc3ccccc3)o2)c1	-18.8%	-11.9	-20.8%	-8.2	-12.4	-36.5
CCCC1CC(=O)NC(=O)C1C(=O)OC(C)(C)C (stereo not given)	-13.1%	-0.2	-8.65%	11	9.85	-47.4
Clc1ccc(CCn2ccc3ccccc32)c(Cl)c1	-12.6%	-10	0.05%	7.2	16.9	4.35
[O-][n+]1c(/C=C/c2cccc3ccccc23)cccc1/C=C/c1cccc2ccccc12	-8.6%	1	42.8%	6.55	29.4	40.8
O=S(=O)(O)C(O)c1ccccc1 (stereo not given)	1.25%	-2.85	-8.85%	-10.9	-15.1	-6.2
Cc1nc(NCc2ccco2)nc(NCc2ccco2)c1[N+](=O)[O-]	-14.7%	-18.6	-5.85%	-22.6	27.7	-13.1
O=C(O)c1n[nH]c2ccccc12	8.5%	-14.1	3.75%	5.6	-5.7	-9.85
CCO/N=C(/N)c1ncn(Cc2ccccc2)c1NCC(OCC)OCC	-26.4%	1.15	-4.2%	22.2	-1	-16.9
COC(=O)C12C=CC(C1)n1c(=O)n(-c3ccccc3)c(=O)n12 (stereo not given)	-8.55%	7.25	0.5%	-0.2	4.4	-2.9
N#Cc1sc2nc3c(c(-c4ccccc4)c2c1N)CCCC3	-8.3%	-4.65	-0.95%	-8.4	-8.1	-5.75
O=[N+]([O-])c1ccc2[nH]c(=S)n(/C=C(/c3ccccc3)S(=O)Cc3ccccc3)c2c1 (stereo not given)	-2.45%	-22.6	-18.7%	-3.15	-12	-5.15
CC1=C(C(=O)CC(=O)C(=O)NC2C3CC4CC(C3)CC2C4)Sc2ccccc2N1 (stereo not given)	-33.5%	-0.15	-2.6%	8.8	-0.6	-21
NC(=O)NNC(=O)Cc1ccccc1	1.35%	-0.25	-1.95%	0.55	-0.95	-3.45
COc1ccc(/C=C/C(=O)c2ccc(Cl)s2)cc1	-18.2%	-4.75	-5.8%	-34.3	20.4	-4.5

Structure (SMILES)	growth inhibition [1]	growth inhibition [2] [%]	growth inhibition [3]	growth inhibition [4] [%]	growth inhibition [5] [%]	growth inhibition [6] [%]
NC(CCNCCc1ccccc1)CNCCc1ccccc1 (stereo not given)	29.7%	-11.6	10.9%	-2.85	-6.5	-7.15
CCCC(=O)OCCOc1ccccc1	18.1%	2.3	11%	7.2	0.8	2.5
Cc1ccc(S(=O)(=O)/C(C#N)=C/NC(=S)Nc2ccc(S(N)(=O)=O)cc2)cc1	12.5%	-21.2	-4.1%	-6.85	-10.7	-10.9
COC(=O)C1(CC(=O)c2cccc3ccccc23)NC(=S)NC(=O)C1C#N (stereo not given)	0.55%	15.7	-17.4%	-13.3	-0.7	-9.35
CC(=O)c1cc2c(cc1C)C(C)(C)CCC2C (stereo not given)	-0.75%	-24.8	-7.3%	-5	7.35	2.3
O=C1/C(=C/c2ccc(F)cc2)CC/C1=C\c1ccc(F)cc1	-10.5%	-12.1	-2.85%	-2.55	-13.8	-9.3
CC(=O)/C(=C/N1CCNC1=S)C(=O)Nc1ccc(Cl)cc1	-34.5%	-24	-39.6%	0.2	-39.2	-26.3
CN(c1ccccc1)S(=O)(=O)c1ccc([N+](=O)[O-])cc1	-13.4%	-52.7	6.75%	-7.1	21.8	-5.45
c1ccc(C2OCCO2)c(OCCOc2cc(OCCOc3ccccc3C3OCCO3)c(OCCOc3ccccc3C3OCCO3)cc2OCCOc2ccccc2C2OCCO2)c1	-7.6%	-18.9	-9.9%	0.3	-4.3	12.3
CCCC[P+](CCCC)(CCCC)c1ccccc1	-12.7%	12.3	-0.05%	-32.1	-8.95	-1.4
Cc1cc(Sc2ccccc2)nc2ccccc12	8.5%	-12.2	41.6%	4.1	48.5	12.3
Oc1c(Cl)cc(Cl)cc1/C=N/c1nc(-c2ccc(Cl)cc2)cs1	52.1%	26.1	61.3%	28.1	38.8	35
O=C1OC(c2cccc(Cl)c2)=N/C1=C\c1cc(Br)ccc1O	20.6%	5.7	27.8%	5.2	-0.4	5.95
Cc1cccc(-n2cnc3c(N(CCO)CCO)ncnc32)c1	6.55%	2.6	-10.1%	-4.5	2.25	-4.3
BrCCC[n+]1ccc2ccccc2c1-c1nccc2ccccc12	50.7%	16.1	54.2%	33.2	5.05	49.5
O=C1OC(c2ccccc2)(c2ccccc2)CC1c1ccccc1 (stereo not given)	9.05%	7.5	12.8%	-44	-4.25	20.7
CN(C)c1ccc(-c2cc(C(=O)O)c3cc(I)ccc3n2)c(Cl)c1	45.9%	30.6	36.5%	51.4	46.1	35.8
COc1ccc(N2C(=O)C3c4[nH]c5ccccc5c4C4CCCCC4C3C2=O)cc1 (stereo not given)	-3.4%	5.1	-7.15%	9.95	-1.05	-6.05
OCc1cc2ccc3ccccc3c2[nH]1	25.3%	24.9	47.9%	2.65	25.5	25.6
Cc1cc(OC(N)=S)cc(C)c1Cl	20.6%	4.2	7.6%	-6.25	3.4	-2.1
